# Bioassay records: PubChem BioAssay, several laboratories
# PostGolgi yeast: growth inhibition of a yeast mutant, post-Golgi transport screen; post-Golgi transport phenotypic cell assay; inhibition, % at 10 µM; 0.9% of 98,000 active; AID 739;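 further: yeast cells grown in 1536-well plates; yeast grown about 18 h at 30C before absorbance read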
# PostGolgi ctrl: yeast control strain growth, post-Golgi counter-screen; efflux-deficient yeast background strain, growth absorbance A615, 16 h; inhibition, % at 10 µM; 5% of 98,000 active
# CYP2C19 inh: blocks human cytochrome P450 2C19; P33261; 21% of 96,000 active; inhibition, % at 5 µM; AID 778; CYP2C19 Supersomes, luciferin-H EGE luminescence, 30 min;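 active means CYP2C19 inhibition above a set limit at 5 µM in the primary screen, cut at about 50% in these data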;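 further: plate controls were negative control wells for no effect and 2.5 mM tranylcypromine positive control for full effect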
# CYP2C19 activ: increases human CYP2C19 enzyme activity. P33261. recombinant CYP2C19, luciferin-H EGE luminescence; active compounds read high; 0 = fully inhibited enzyme, 1 = untreated enzyme. activation factor at 5 µM. 96,000 tested, under 10 active;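 active means activation factor of at least 2 at 5 µM in the primary screen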;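 further: 0 = wells with 2.5 mM tranylcypromine and 1 = vehicle-only wells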
# CYP2C9 inh: blocks human cytochrome P450 2C9 | P11712 | CYP2C9 Supersomes, luciferin-H conversion, luminescence | inhibition, % at 5 µM | 20% of 96,000 active;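 active means blocking of liver enzyme CYP2C9 beyond about 50% at 5 µM, limit read from the data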
# Target sequence (P11712 whole entry, looked up): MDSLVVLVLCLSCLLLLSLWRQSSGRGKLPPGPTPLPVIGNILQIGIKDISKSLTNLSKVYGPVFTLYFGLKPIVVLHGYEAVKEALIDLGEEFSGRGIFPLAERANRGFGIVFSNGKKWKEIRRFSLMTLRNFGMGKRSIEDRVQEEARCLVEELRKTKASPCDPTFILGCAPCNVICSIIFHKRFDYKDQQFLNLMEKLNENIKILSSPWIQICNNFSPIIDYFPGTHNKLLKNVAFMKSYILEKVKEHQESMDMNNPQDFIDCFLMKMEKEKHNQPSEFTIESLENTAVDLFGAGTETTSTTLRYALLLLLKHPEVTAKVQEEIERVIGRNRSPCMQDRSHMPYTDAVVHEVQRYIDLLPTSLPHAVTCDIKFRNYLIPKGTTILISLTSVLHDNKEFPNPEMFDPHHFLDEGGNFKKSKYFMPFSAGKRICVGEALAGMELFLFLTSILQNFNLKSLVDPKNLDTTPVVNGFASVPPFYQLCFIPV
# CYP2C9 act: activators of human CYP2C9; recombinant CYP2C9, luciferin-H conversion, luminescence; active compounds read high; factor 1 = untreated enzyme, 0 = blocked; activation factor at 5 µM; 1.4% of 96,000 active; AID 1024;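 active means activation factor of 2 or more for CYP2C9 at a 5 µM dose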;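 further: 0 = sulfaphenazole-blocked wells and 1 = vehicle-only wells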
# Starred values were filed as active, the others as inactive; . = no result shown. Most compounds without a hit are left out; they make up all but 32% or so of the library. Unless noted, no stated cut-off is given here; in the data, active means inhibition above about 30%; inactive means the rest.
SMILES,PostGolgi yeast,PostGolgi ctrl,CYP2C19 inh,CYP2C19 activ,CYP2C9 inh,CYP2C9 act
O=P(Nc1ccccc1)(Nc1ccccc1)Oc1cccc(Cl)c1,-8,16,47,0.5,51*,0.5
COc1ccc(S(=O)(=O)NC(CC(=O)N2CCC3(CC2)OCCO3)c2ccco2)cc1 (configuration not stated),-3,-3,76*,0.2,51*,0.5
COC(=O)CC1(CC(=O)OC)C(=O)NC(=O)NC1=O,-1,0,-2,1,-6,1.1
CN1CCN(c2c[nH]c(=O)[nH]c2=O)CC1,2,-3,.,.,.,.
C=Cn1ccnc1P(=S)(c1nccn1C=C)C1CCCCC1,15,11,70*,0.3,15,0.9
CCSc1nnc([C@@H](N)Cc2ccccc2)o1,8,-3,33,0.7,5,1
Cc1cc(C)nc(-n2c(C)nc3cc(Cl)ccc3c2=O)c1,1,-4,41,0.6,90*,0.1
c1ccc2c(c1)CNc1ccccc1O2,-11,7,48,0.5,8,0.9
CN(C)CCc1nn[nH]n1,8,-2,.,.,.,.
CCc1ccc(N2C(=O)NC(=O)C(Cc3ccc(OC)cc3OC)C2=O)cc1 (configuration not stated),-3,23,10,0.9,13,0.9
Cc1ccc(CS(=O)(=O)CCC(=O)N2CCC3(CC2)OCCO3)cc1,2,10,-18,1.2,-17,1.2
CCc1sc(C(=O)N2CCC3(CC2)OCCO3)cc1Br,6,5,96*,0,-65,1.7
ON1C2CCCCC2N(O)C1c1ccccc1F (configuration not stated),9,9,-8,1.1,-5,1.1
C=CCN1C(=O)NC(=O)/C(=C/c2ccc(OC)c(CSc3ccccn3)c2)C1=O,-16,15,52*,0.5,19,0.8
CCOC(=O)C(O)(c1ccc(NC(=O)NC2CCCCC2)cc1)C(F)(F)F (configuration not stated),-7,-2,80*,0.2,59*,0.4
COc1ncccc1C(=O)NCC(CC(=O)O)c1ccccc1 (configuration not stated),-4,9,6,0.9,32,0.7
COc1ccc(CCC(=O)N2CCC3(CC2)OCCO3)cc1,-14,-6,75*,0.2,6,0.9
COC(=O)C(O)(c1ccc(N(C)S(=O)(=O)c2ccccc2)cc1)C(F)(F)F (configuration not stated),-1,-1,92*,0.1,88*,0.1
CCn1c(O)c(C=NCCc2c[nH]c3ccccc23)c(=O)[nH]c1=O,1,9,-6,1.1,5,0.9
CNP1(NC)=NC(C(F)(F)F)=NC(C(F)(F)F)=N1,-1,0,11,0.9,7,0.9
CCCCCCn1c(=O)c(C(=O)Nc2ccncc2)c(O)c2ccccc21,.,.,22,0.8,42,0.6
CC1CCC/C=C/C2CC(O)CC2C(O)/C=C/C(=O)O1 (configuration not stated),0,0,11,0.9,-11,1.1
c1ccc2c(CCNC3=NCCC3)c[nH]c2c1,20,0,3,1,-3,1
CN1/C(=C\C=C\C2=[N+](C)c3ccc4ccccc4c3C2(C)C)C(C)(C)c2ccccc21,101*,100*,67*,0.3,56*,0.4
CCCC12CN3CC(CCC)(CN(C1)C3c1ccccn1)C2=O (configuration not stated),-2,0,-15,1.1,-16,1.2
SMILES,PostGolgi yeast,PostGolgi ctrl,CYP2C19 inh,CYP2C19 activ,CYP2C9 inh,CYP2C9 act
O=C(Nc1ccc(Cl)cc1C(=O)c1ccccc1)c1ccccc1,5,13,2,1,4,1
O=C1C(=O)c2ccccc2-c2ccccc21,7,38*,98*,0,93*,0.1
CNC(C(=O)c1ccccc1)C(OC(C)C)c1ccc(Cl)cc1 (configuration not stated),5,23,63*,0.4,37,0.6
COc1ccc(Cn2c(N)c(C(=O)NCc3ccco3)c3nc4ccccc4nc32)cc1OC,12,13,42,0.6,79*,0.2
Cc1sc2nc(COC(=O)Cc3ccccc3)[nH]c(=O)c2c1C,2,8,40,0.6,60*,0.4
O=C(Cn1cc(C(=O)c2ccccc2)c2ccccc21)NCc1ccco1,-3,7,82*,0.2,82*,0.2
CC(=O)C1C2c3ccccc3OC1(C)N=c1s/c(=C/c3cn(C)nc3C)c(=O)n12 (configuration not stated),0,9,20,0.8,23,0.8
CCC(=NCCCN(CC)CC)c1c(O)n(C2CCCCC2)c(=O)[nH]c1=O,-10,7,56*,0.4,8,0.9
O=C(CN1C(=O)CN=C(c2ccccc2)c2ccccc21)NCc1ccco1,-2,8,12,0.9,-7,1.1
COC(=O)c1cc(C(O)(C(=O)OC)C(F)(F)F)c(/N=C/N(C)C)s1 (configuration not stated),-3,2,83*,0.2,73*,0.3
Cc1ccc(S(=O)(=O)N(C)CCCC(=O)N2CCN(c3ccccn3)CC2)cc1,-6,13,52*,0.5,33,0.7
c1ccc(CCn2nnnc2CN2CCC(n3nnc4ccccc43)CC2)cc1,-6,1,69*,0.3,68*,0.3
CCN(c1ccc(C(O)(C(=O)OC)C(F)(F)F)cc1)S(=O)(=O)c1ccc(C)cc1 (configuration not stated),-2,35*,49,0.5,45,0.6
COc1ccccc1OCC(=O)Nc1ccc(Cl)cc1C(=O)c1ccccc1,-2,40*,16,0.8,16,0.8
CCN1CCN(Cc2cc(Br)cc(Br)c2O)CC1,-2,10,60*,0.4,9,0.9
CC(C)(C)n1c(O)c(C=Nc2ccc3c(c2)CCC3)c(=O)[nH]c1=O,1,45*,38,0.6,74*,0.3
N[C@@H](Cc1c[nH]c2ccccc12)c1nnc(SCc2ccccc2F)o1,17,5,32,0.7,38,0.6
Cc1nc2cc(-c3ccccc3)nn2c(C)c1CCC(=O)N1CCC2(CC1)OCCO2,9,16,10,0.9,2,1
C=CCNC(=O)c1c(N)n(CCN2CCOCC2)c2nc3ccccc3nc12,-1,21,24,0.8,29,0.7
CC1CCN(S(=O)(=O)c2ccc(NN=C(C#N)C#N)cc2)CC1,-1,10,4,1,94*,0.1
CC(=O)C1(c2ccccc2)CCNCC1,11,2,1,1,5,0.9
CCC(C)(C)n1nnnc1C(c1cccs1)N1CC=C(c2ccc(F)cc2)CC1 (configuration not stated),4,41*,56*,0.4,79*,0.2
